The record followed here is PubChem BioAssay AID463195 (Sanford-Burnham Center for Chemical Genomics, 2010).

The campaign covered roughly 330,000 compounds. About 4,600 (1.4%) were called active. Only a selection was taken, and actives are over-represented in it overall. Values without a mark were called inactive.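 How the source made its calls: active means inhibition of 40% or more at the single tested concentration; inactive means the rest.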

This test in a line: growth inhibitors of isogenic TIM10 control yeast, primary screen, counter-screen for tim10-1 yeast inhibitor project, luminescence, uHTS (AID 463195).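 Further: wild-type TIM10 isogenic control strain grown at permissive 25 °C; 0% = DMSO yeast wells and 100% = minimal medium wells without yeast.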 Conditions: S. cerevisiae TIM10 strain growth, BacTiter-Glo luminescence, 24 h; at 10 µM; hits give high values. (In general: Counterscreens check selectivity or assay interference.)
Broadly, the inhibition is the drop in the measured response relative to a control, in per cent. As for `CCOC(=O)/C(C#N)=C\c1c(C)cc(C)c(COC(C)=O)c1C`, the inhibition is 19%.
On to `CCc1ccc(-n2c(=S)sc3c(=O)n(-c4ccccc4OC)c(=S)[nH]c32)cc1`, for which the inhibition is -1.05%.
The value for `CN(C)CCN(C(=O)C1=COCCO1)c1nc2ccc(Cl)cc2s1` was 79.4% (active); that for `COCCCNC(=O)C1CC(=O)N(CCc2ccc(F)cc2)C1` (stereo not drawn) was -8.81%.
Consider `CCc1cccc(CC)c1NC(=S)NCc1ccc2[nH]c(C)cc2c1`, for which the inhibition is 54% (active).
For `CCn1c(SCC(=O)NC2CC2)nnc1-c1ccncc1`, the inhibition was -12.4%.
For `COC(C[C@H](O)CC(=O)[C@@H](C)OCc1ccccc1)OC`, the inhibition was 8.38%.
With `COC(=O)c1ccc(S(=O)(=O)N2CCc3ccccc3C2)cc1` the figure was -8.05%; with `CCCCCNC(=O)c1cccnc1SCC(=O)Nc1ccccc1OC`, 1.04%.
The value for `CSc1ccccc1NC(=O)COC(=O)CCCOc1ccc(C)cc1` was -8.29%; that for `CCN(CC)C(=O)COc1coc(CN2CCN(Cc3ccccc3)CC2)cc1=O` was 16.8%; that for `CC(C)CC(=O)NC(=S)Nc1ccc(F)cc1F` was 41.9% (active).
`COc1ccc(-c2oc3ncn(Cc4ccco4)c(=N)c3c2-c2ccc(OC)cc2)cc1`: the inhibition was 49% (active).
For the compound `CCCCC1S/C(=N/N=C/c2cccs2)NC1=O` (stereo not drawn), the inhibition was 5.03%.
The value for `NC(=O)NC(=O)C(OC(=O)CCNS(=O)(=O)c1ccccc1)c1ccccc1` (stereo not drawn) was 14.9%.
The value for `Cc1nn(C(=O)c2ccoc2C)c(N)c1-c1ccccc1` was -12.3%; that for `Cc1cccc(C)c1NC(=O)Nc1ccccc1-n1ccnc1` was 3.36%; that for `CCOC(=O)c1ccc(N2C(=O)CC(N3CCN(C(=O)c4ccccc4)CC3)C2=O)cc1` (stereo not drawn) was 1.01%.
With `N/C(Cc1ccc([N+](=O)[O-])cc1)=N\OC(=O)COc1ccc2ccccc2c1` the figure was 44.4% (active); with `O=C(Nc1ccccc1F)c1ccccc1-c1ccc(C(F)(F)F)cc1`, 9.5%; with `COc1ccc(S(=O)(=O)N(C)C[C@H]2Oc3c(NC(=O)Nc4ccc5c(c4)OCO5)cccc3C(=O)N([C@H](C)CO)C[C@@H]2C)cc1`, 1.19%.
For the compound `O=[N+]([O-])c1ccc(C=Nc2ccc(Cl)cc2Cl)s1`, the inhibition is 71.2% (active).
The value for `COc1cccc(N(CC(=O)NCCSc2ccccn2)S(C)(=O)=O)c1` was -1.16%; that for `Cn1c(=O)c2c(nc(NCCNC(=O)c3ccco3)n2Cc2ccccc2F)n(C)c1=O` was -1.93%.
The value for `Cc1c(/C=N\NC(=O)c2cc3ccccc3o2)c2ccccc2n1C` was 8.19%; that for `Cc1cc(/C=C(/C#N)C(=O)Nc2ccc(Cl)cc2)c(C)n1-c1cccnc1` was -8.09%; that for `Cc1cccc(-n2c(C)cc(/C=N/NC(N)=S)c2C)c1` was -24.1%.
In the case of `CN1C(=O)c2ccc(C(=O)Nc3ccc(Br)cn3)cc2C1=O`, the inhibition was 3.52%.
With `Cc1ccccc1N1CC(C(=O)Nc2nnc(SCCC3OCCO3)s2)CC1=O` (stereo not drawn) the figure was 4.72%; with `CC1CC(C)CN(CCC(=O)Nc2ccc3c(c2)CCC3)C1` (stereo not drawn), -5.01%.
As to `Cc1cccc(NC(=S)Nc2ccc(Cl)c(Cl)c2)c1`, the inhibition is 24.3%.
With `O=C(N/N=C/c1cccc(O)c1)c1cc2c(ccc3ccccc32)o1` the figure was 7.41%; with `CCc1c(C)nc(N)n2c(SCC(=O)NC3CCCCC3)nnc12`, -10.7%; with `COc1ccccc1-c1nnc(-c2ccc(F)cc2)o1`, 14.8%.
The value for `CC1=C(C(N)=O)C(c2ccc3c(c2)OCO3)n2nc(-c3cccc(C)c3)nc2N1` (stereo not drawn) was 2.9%.
With `O=C(OCC(=O)c1cccs1)c1ccc([N+](=O)[O-])o1`, the inhibition was 14.1%.
The value for `CCN(CC)S(=O)(=O)c1ccc(N2CCCC2)c(NC(=O)c2ccc([N+](=O)[O-])o2)c1` was 28.1%.
With `O=C(NC(Nc1nc2ccc([N+](=O)[O-])cc2s1)(C(F)(F)F)C(F)(F)F)c1ccccc1` the figure was 76.9% (active); with `CCCOc1ccc(NC(=O)C2OC3OC(C)(C)OC3C3OC(C)(C)OC23)cc1` (stereo not drawn), -2.42%.
The value for `O=C(COC(=O)c1ccc([N+](=O)[O-])o1)NC12CC3CC(CC(C3)C1)C2` was 44.7% (active); that for `COc1ccc(OCc2cc(C(=O)N3CCCC3)no2)c2ccccc12` was -11.8%.
Consider `COc1ccc(N2CCC(CNC(=S)Nc3c(C)cccc3C)C2)cc1` (stereo not drawn), for which the inhibition is 16.7%.
With `Cc1ccc(-c2nc(COC(=O)c3c(C)noc3C)cs2)cc1` the figure was 1.5%; with `O=[N+]([O-])c1ccccc1S(=O)(=O)Nc1cccc2cccnc12`, 44.6% (active).
With `CSCCC(NC(=O)c1ccccc1)C(=O)N1CCCCCCC1` (stereo not drawn) the figure was 2.09%; with `C=CC1C(OC2OC(CO)C(O)C(O)C2O)OC=C(C(=O)OC)C1CC1CC(=O)CC(CC(=O)CCc2ccc(O)cc2)O1` (stereo not drawn), -2.71%; with `CC(=O)N(Cc1cccs1)C1CCOC(C)(C)C1` (stereo not drawn), -0.323%.
The value for `CCCN(CC1COc2ccccc2O1)C(=S)Nc1ccc(C)cc1` (stereo not drawn) was 30.5%.
On to `O=C(Cc1ccc(-n2c(=O)c3sccc3n(Cc3ccc(F)cc3)c2=O)cc1)NCc1ccco1`, for which the inhibition was 8.88%.
Consider `O=C1C=CC(=O)N1c1ccc(N2CCCCC2)cc1`, for which the inhibition is 73.2% (active).
Consider `O=C1Nc2c(Br)cc(Br)cc2C1(O)N1CCOCC1` (stereo not drawn), for which the inhibition is 12.1%.
The value for `COC(=O)c1c(NC(=O)C2CC(C)=C(C)CC2C(=O)O)sc2c1CCCCC2` (stereo not drawn) was 20.6%.
The value for `O=C(Nc1cccc(CCc2ccccn2)c1)c1ccc(Cl)cc1` was 1.78%; that for `CCc1ccc(CN2C(=O)c3ccccc3C2C(=O)NCC2CCCO2)cc1` (stereo not drawn) was -1.35%.
The value for `COc1ccc(OC)c2sc(NC(=O)C3COc4ccccc4O3)nc12` (stereo not drawn) was 43.3% (active); that for `NC(=O)C(Cc1ccccc1)NC(=O)C12CC3CC(CC(C3)C1)C2` (stereo not drawn) was 16.3%; that for `COC(=O)CNC(=O)c1cc(-c2ccncc2)nc2ccccc12` was -9.97%.
Consider `O=C(O)c1cccc(NC(=S)N/N=C/c2c[nH]c3ccccc23)c1`, for which the inhibition is 11.4%.
Turning to `C=CCC(CC=C)(C(N)=O)c1ccccc1`, the inhibition was 1.01%.
Turning to `CC(=O)c1c(OCC(=O)N(C)C2CCCCC2)ccc2c(C)cc(=O)oc12`, the inhibition was 5.61%.
The value for `C[C@H](NC(=O)c1[nH]cnc1C(=O)Nc1nccs1)c1ccccc1` was 6.5%; that for `Cc1ccc(NC(=O)c2cccs2)cc1S(=O)(=O)N(C)C` was 46.1% (active); that for `CCOc1ccc(/C(O)=C2\C(=O)C(=O)N(c3ccc(OC)cc3)C2c2ccccc2[N+](=O)[O-])cc1` (stereo not drawn) was 23.4%.
The value for `Cc1ccc(N2C(=O)c3ccccc3C2(O)c2ncc[nH]2)cc1` (stereo not drawn) was 1.61%; that for `CC1(c2ccccc2)CC(C)(C)N(C(=O)c2cc([N+](=O)[O-])cc([N+](=O)[O-])c2)c2ccccc21` (stereo not drawn) was -3.92%; that for `Cc1[nH]c2ccccc2c1/C=C(/C#N)C(=O)NC(C)C` was 17.7%.
On to `Cc1ccccc1-c1nc(C#N)c(NCc2ccco2)o1`, for which the inhibition was 46.8% (active).
With `CCOc1ccc(-n2c(SCC(=O)Nc3cc(C(=O)O)ccc3Cl)nc3ccccc3c2=O)cc1` the figure was 22.7%; with `CCOC(=O)CNC(=O)CSc1nc2cccnc2n1CC`, 7.72%.
With `FC(F)(F)C1CCCN(c2nsc3ccccc23)C1` (stereo not drawn) the figure was 2.15%; with `COc1ccc(NC(=O)/C(Cl)=C(/Cl)S(=O)Cc2ccc(C)cc2)cn1` (stereo not drawn), 57.6% (active).
The value for `O=C(Cn1nnc2ccccc2c1=O)NCc1ccc(Cl)cc1` was -13.1%; that for `Cc1ccc(NC(=O)COC(=O)CN2CCCCCC2=O)c(C)c1` was 7.63%; that for `O=C(NCCc1ccc(F)cc1)c1ccc(S(=O)(=O)N2CCCCC2)cc1` was 41.7% (active).
Regarding `CCOc1ccccc1C1NC(=O)NC(C)=C1C(=O)OCc1ccco1` (stereo not drawn), the inhibition was 0.932%.
The value for `Cc1cccc(NC(=S)NCCN(C2CCCCC2)C2CCCC2)c1` was 11.8%.
With `CC(C)(CCl)C(=O)Nc1ccc(Sc2ccc(F)cc2)cc1` the figure was 42.1% (active); with `CCN1CCN(c2ccc(NC(=O)c3cnccn3)cc2)CC1`, -4.6%; with `O=C(CN1CCN(S(=O)(=O)c2ccc3ccccc3c2)CC1)NC(=O)NC1CCCCC1`, 44.2% (active).
With `O=C(COC(=O)C1CCCCC1)Nc1ccc([N+](=O)[O-])cc1`, the inhibition is 30.8%.
Regarding `COc1ccccc1C(=O)CSc1cccc[n+]1[O-]`, the inhibition was -4.59%.
The value for `COC(=O)Nc1ccc(S(=O)(=O)N2CCN(CCN3C(=O)C4C5C=CC(C5)C4C3=O)CC2)cc1` (stereo not drawn) was -10.8%; that for `Cc1ccc(OCc2n[nH]c(=S)n2-c2ccccc2)cc1` was 16.5%; that for `Cc1nnc(SCc2ccc(C(=O)c3ccc(Cl)cc3)o2)n1-c1ccccc1` was 7.12%.
With `O=S(=O)(ON(c1ccccc1)S(=O)(=O)c1ccccc1)c1ccccc1`, the inhibition is 45.9% (active).
With `CN(c1ccc(OCC(=O)O)cc1)S(=O)(=O)c1ccc2ccccc2c1` the figure was -10.2%.
With `Cc1ccc(CNC(=O)c2cccc3c2C(=O)c2ccc(N4CCC(C)CC4)cc2S3(=O)=O)cc1` the figure was 4.75%; with `CC(C)CCn1c(=O)c2c(nc3n2CCCN3Cc2ccccc2)n(C)c1=O`, 11.2%.
